Results taken from PubChem BioAssay AID1025 (Sanford-Burnham Center for Chemical Genomics, 2008).
Out of some 96,000 compounds screened, fewer than 10 were called active.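 Rule for the calls: active = activation factor of at least 2 at 5 µM in the primary screen; inactive = the rest.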 A selection follows.

Target: Cytochrome P450 2C19 (Homo sapiens) (UniProt P33261)
Assay: human CYP2C19 activators, primary screen, biochemical, luminescence (AID 1025);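 note: 0 = wells with 2.5 mM tranylcypromine and 1 = vehicle-only wells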
Conditions: recombinant CYP2C19, luciferin-H EGE luminescence; at 5 µM; stronger effect = higher value; 0 = fully inhibited enzyme, 1 = untreated enzyme

Chain of Cytochrome P450 2C19 (Homo sapiens) (P33261 whole entry, looked up): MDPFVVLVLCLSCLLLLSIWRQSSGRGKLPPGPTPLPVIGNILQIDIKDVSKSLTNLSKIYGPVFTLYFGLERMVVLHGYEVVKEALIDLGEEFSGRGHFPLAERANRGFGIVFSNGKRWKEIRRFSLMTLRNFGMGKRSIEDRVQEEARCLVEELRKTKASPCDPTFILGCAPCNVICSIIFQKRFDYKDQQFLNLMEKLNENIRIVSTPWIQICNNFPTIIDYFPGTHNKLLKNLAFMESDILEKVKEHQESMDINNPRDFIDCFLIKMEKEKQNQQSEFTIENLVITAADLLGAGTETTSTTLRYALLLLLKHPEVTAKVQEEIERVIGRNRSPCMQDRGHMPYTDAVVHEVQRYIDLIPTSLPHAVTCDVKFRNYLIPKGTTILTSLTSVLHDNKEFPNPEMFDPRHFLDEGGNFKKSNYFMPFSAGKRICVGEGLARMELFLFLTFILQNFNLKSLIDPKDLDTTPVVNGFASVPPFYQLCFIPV

Activation factor, inactive:
CCCNC(=O)c1ccccc1NC(=O)CSCc1ccc(OC)cc1 0.5
CC(C)NC(=O)C(=O)N/N=C/c1ccco1 1.1
CC(C)CCNC(=O)CC1C(=O)N(Cc2ccccc2)C(C)c2nc3ccccc3n21 (stereo unspecified) 0.1
CCCCc1nc(NCCN)c(C#N)c2c1CSC(C)(C)C2 0.7
Cc1ccc(S(=O)(=O)NCC(C)NS(C)(=O)=O)cc1 (stereo unspecified) 0.8
O=C(Nc1ccc(Sc2ccc(Br)cc2)cc1)c1ccco1 0.9
CCCn1nnnc1NC(=O)COc1ccc(Cl)cc1C 0.3
Cc1ccc(N(CC(=O)Nc2cccc(N(C)S(C)(=O)=O)c2)S(C)(=O)=O)cc1 1
O=C(NCCCCCCNC(=O)NCc1ccco1)NCc1ccco1 1.1
CCCCNC(=O)CCn1c(=S)[nH]c2cc3c(cc2c1=O)OCO3 0.6
CCC(=O)OCc1c(C(F)(F)F)nn(C)c1Oc1cccc(C(F)(F)F)c1 0.4
COc1ccc(N(CC(=O)N/N=C/c2cccs2)S(=O)(=O)c2ccc(OC)c(OC)c2)cc1 0
CCc1c(C)sc(NC(=O)c2cccs2)c1C(N)=O 0.2
Cc1nnc(NCCO)c2ccccc12 0.9
COc1cc(/C=N/NC(=O)Nc2ccccc2)ccc1OCCOc1ccccc1C 1
Cc1[nH]nc(-c2ccc(OCc3cnn(-c4ccccc4)c3)cc2O)c1Oc1ccc(Cl)cc1 0.8
COc1ccc2c(c1)SC(C)CC2=O (stereo unspecified) 0.2
COC(=O)Nc1ccc(S(=O)(=O)N2CCN(CCN3C(=O)C4C5C=CC(C5)C4C3=O)CC2)cc1 (stereo unspecified) 0.9
Cc1ccc(O)c(CNc2nc3ccccc3n2C)c1 0.6
CSc1ccc(CCNC(=O)C2CCN(c3nnc(-n4cccc4)s3)CC2)cc1 0.7
O=C(CCc1ccc(S(=O)(=O)NC2CCCCC2)cc1)NCc1ccccc1 0.4
O=c1[nH]c2c(c(=O)n1Cc1ccccc1)CCC2 1
Cc1ccc2nc(/C(C#N)=C\c3ccc(OC(=O)c4cccs4)cc3)[nH]c2c1 0.5
O=C(/C=C/c1ccccc1)c1ccoc1 0.7
CN1C2CCC1/C(=C\c1ccccc1Cl)C(=O)/C2=C\c1ccccc1Cl 1.1
CC(N=Cc1nc(-c2ccccc2)oc1O)c1ccccc1 (stereo unspecified) 0.3
O=C(NCN1CCN(CCO)CC1)c1cnccn1 1.1
CC(Oc1ccc(Cl)cc1Cl)C(=O)/C=C/N(C)C (stereo unspecified) 0.4
CN(C)/C=C(\C#N)C(=O)c1cccnc1Oc1cccc(F)c1 0.6
CC1CCC(N2CC(=O)N(Cc3ccc4c(c3)OCO4)C(c3ccc(F)cc3)C2=O)CC1 (stereo unspecified) 0.8
C/C(=N\NC(=O)c1ccccc1C)c1ccc(N2CCOCC2)cc1 1
C=CCOc1cccc(CNn2cn[nH]c2=S)c1 0.7
COc1cc(OC)cc(C(=O)NC(=S)N2CCN(c3ccc(C(F)(F)F)cc3[N+](=O)[O-])CC2)c1 0.8
Cc1ccc(N(Cc2ccc(C(=O)Nc3ccccc3C(=O)NCc3ccco3)cc2)S(C)(=O)=O)cc1C 0.1
Cc1cc(=O)oc2ccc(OCC(=O)O)cc12 1
NC(=O)c1c(NC(=O)CSc2nnc(-c3ccco3)n2N)sc2c1CCCC2 0.7
O=C(O)/C=C/C(=O)Nc1ccc(F)cc1F 0.9
Clc1ccc(COn2c(-c3ccc(Cl)cc3Cl)nc3ncccc32)cc1 0
CCOCCn1c(C(C)C)nc2ccccc21 0.8
O=C(CCc1ccc(S(=O)(=O)N2CCOCC2)cc1)Nc1ccc2ccccc2c1 0.4
CCC(CC)C(=O)N1CC(=O)Nc2ccc(Br)cc2C1c1ccccc1 (stereo unspecified) 0.5
CC(N)C12CC3CC(CC(O)(C3)C1)C2 (stereo unspecified) 0.9
COc1ccc(C(=O)CN(C(=O)c2ccc(Cl)cc2)N2C(=O)c3ccccc3C2=O)cc1 0.6
O=C(CCN1c2ccccc2Sc2ccccc21)Nc1ccccc1 0.2
CCOc1cc(CNCCN(C)C)c(Cl)cc1OCC(=O)NCCc1ccccc1 1
Cc1cc(C(=O)Nc2c(C)nn(Cc3ccccc3)c2C)on1 0.9
CC(C)CNC(=S)NNC(=O)c1ccccc1OC(F)F 0.8
Cc1ccccc1NC(=O)C(C)c1ccc(-c2ccccc2)c(F)c1 (stereo unspecified) 0.9
Cc1ccc(CS(=O)(=O)CCC(=O)NC2CC2)cc1 0.9
O=C(NC1CCCCC1)C1CC(=O)N(CCc2ccccc2)C1 (stereo unspecified) 1.1
Cc1ccc(C2NC(=S)NC3=C2N2CCC3CC2)cc1 (stereo unspecified) 1.1
C/C(=N\NS(=O)(=O)c1ccc(Br)cc1)c1cccs1 0.3
CC1(C)CC(CC(=O)O)C(=O)O1 (stereo unspecified) 1.1
CCOC(=O)c1cnc(SC)nc1Sc1ccc(Cl)cc1Cl 0.7
CS(=O)(=O)N(CC(=O)Nc1ccc(F)cc1F)c1cccc([N+](=O)[O-])c1 0.4
CSc1ccccc1NC(=O)c1cc(C2CC2)on1 0.7
O=C(/C=C\NCC(=O)c1ccccc1)c1ccccc1 0.5
O=C(NCc1ccccn1)c1cc(-c2ccccc2Cl)on1 0.9
COc1cc(/C=N\NC(=O)CNC(=O)c2cccc([N+](=O)[O-])c2)ccc1O 0.8
COc1ccc(CC(=O)Nc2sc(Cc3ccccc3)c(C)c2C(N)=O)cc1 1
FC(F)(F)c1nnc2ccc(N3CCN(c4ccccc4)CC3)nn12 0.7
CC1CC(C)CN(C(=O)CSc2nnc(CSc3ncccn3)n2C)C1 (stereo unspecified) 1.1
Cc1cc2[nH]ncc2cc1NC(=S)NC(=O)c1ccccc1 0
CCCCCCSc1nsc(N)n1 0.5
COc1cccc(-c2cc(C(=O)N/N=C/c3ccc(OC)c(COC(C)=O)c3)c3ccccc3n2)c1 0.5
CC1=NN(C(=O)Cc2ccc(C)cc2)C(O)(c2cccnc2)C1 (stereo unspecified) 0.4
